The values below come from PubChem BioAssay AID493168 (National Center for Advancing Translational Sciences (NCATS), 2011).

The structures appear in SMILES notation. Results filed as inconclusive are left out. A call without a number means that no potency is given here. Activity calls are given as the source filed them. Calls come from the whole dose curve; as a rule, active = well fitted inhibition curve with a large enough effect; inconclusive = small, poorly fitted or top-dose-only effect, or effect the other way; inactive = flat fitted curve, though single readings scatter.
Potency is the fitted concentration of half-maximal effect.

Chain of Ubiquitin carboxyl-terminal hydrolase 2 (Homo sapiens) (O75604 whole entry, looked up): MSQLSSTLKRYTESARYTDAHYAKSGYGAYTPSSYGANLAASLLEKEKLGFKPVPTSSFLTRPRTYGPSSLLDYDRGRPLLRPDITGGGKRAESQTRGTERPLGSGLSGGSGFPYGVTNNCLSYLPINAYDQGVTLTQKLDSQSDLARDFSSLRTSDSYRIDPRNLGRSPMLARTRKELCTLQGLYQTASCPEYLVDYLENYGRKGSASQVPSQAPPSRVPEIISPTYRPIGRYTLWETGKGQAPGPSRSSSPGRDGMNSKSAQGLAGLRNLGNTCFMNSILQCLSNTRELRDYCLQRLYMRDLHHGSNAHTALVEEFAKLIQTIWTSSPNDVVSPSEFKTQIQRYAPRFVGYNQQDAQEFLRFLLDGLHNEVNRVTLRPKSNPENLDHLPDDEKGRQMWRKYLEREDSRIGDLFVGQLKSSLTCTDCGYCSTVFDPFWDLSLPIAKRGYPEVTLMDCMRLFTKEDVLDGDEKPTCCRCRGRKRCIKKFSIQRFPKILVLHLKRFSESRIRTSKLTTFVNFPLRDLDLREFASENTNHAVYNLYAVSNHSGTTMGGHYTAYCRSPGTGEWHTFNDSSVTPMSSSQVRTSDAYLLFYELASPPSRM

This test concerns the target Ubiquitin carboxyl-terminal hydrolase 2 (Homo sapiens) (UniProt O75604). Put plainly: Confirmation Assay for Inhibitors of Ubiquitin-specific Protease USP2a Using CHOP2 as the Reporter. Note: nearly all actives have a fitted effect of over 55% in size. The note with it: USP2 core, Ub-CHOP2 coupled reporter fluorescence; series mostly up to 38.3 µM. Summed up: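 Ub-CHOP2 cleavage coupled to reporter activation was read by fluorescence after 60 min at RT, with 25 nM final Ub-CHOP2 and substrate. Enzyme (10 nM final USP2 core) first sat 30 min with compound; data were normalized to NEM and fitted to concentration-response curves.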
As to `CC(C)C(=O)N=c1sc2cc(F)cc(F)c2n1C`, the Potency result was “inactive”.

For `S=c1[nH]nc(-c2cc(-c3ccco3)[nH]n2)n1-c1cccc2ccccc12`, the Potency entry is “inactive”.

Regarding `CCc1nnc(NC(=O)CSc2nccn2-c2cccc(C)c2)s1`, the Potency result was “inactive”.

As for `Nc1ccc(C2=Nc3cccc4cccc(c34)N2)cc1`, the Potency result is “inactive”.

With `CCn1c(CN2CCOCC2)nnc1SCC(=O)Nc1ccc(C(C)=O)cc1`, the Potency result was “inactive”.

`Cc1noc(C)c1NC(=O)Nc1ccc2c(c1)C(=O)N([C@H](C)CO)C[C@H](C)[C@@H](CN(C)S(=O)(=O)c1ccccc1)O2`: the Potency entry is “inactive”.

In the case of `O=C(Nc1cnn(Cc2ccccc2)c1)c1nc2ncccn2n1`, the Potency result is “inactive”.

Regarding `COc1ccc(O)c(-c2cc(-c3ccc(F)cc3)n[nH]2)c1`, the Potency result was “inactive”.

Regarding `O=C(CCCN1C(=O)c2ccccc2C1=O)NC1=NCCS1`, the Potency entry is “inactive”.

In the case of `O=C1CCCc2nc(N3CCN(c4ccccc4)CC3)ncc21`, the Potency result is “inactive”.

In the case of `COc1ccc(-n2c(=S)[nH]c3cc(C(=O)Nc4cc(OC)c(OC)c(OC)c4)ccc3c2=O)c(OC)c1`, the Potency entry was “inactive”.

Consider `Cc1ccc(/C=N/NC(=O)c2cc(-c3ccc(C)o3)[nH]n2)cc1`, for which the Potency entry was “inactive”.

Turning to `CCOc1cccc(NC(=O)/C(C#N)=C\c2cn(CC(=O)O)c3ccccc23)c1`, the Potency result was “inactive”.

Regarding `C=CCn1c(O)c(C(CC)=NCCN2CCOCC2)c(=O)[nH]c1=O`, the Potency entry is “inactive”.

For `C[C@](N)(Cc1ccc(O)c(O)c1)C(=O)O`, the Potency result is “inactive”.

With `CCCCc1ccc(/C=C2/C(=O)ON=C2c2ccccc2)s1`, the Potency entry is “inactive”.

Take `CCn1c(COc2ccc(C)cc2)nnc1SCC(=O)Nc1ccc2c(c1)OCCO2`: the Potency result was “inactive”.

Take `COc1cc(C(c2c(C)[nH][nH]c2=O)c2c(C)[nH][nH]c2=O)ccc1OCc1ccc([N+](=O)[O-])cc1`: the Potency result is “inactive”.

Consider `CCCC(c1nnnn1Cc1ccc(OC)cc1)N1CCC(C(N)=O)CC1` (stereo not given), for which the Potency result is “inactive”.

With `COc1ccc2nc(C)cc(SCC(=O)N/N=C/c3c(OC)ccc4ccccc34)c2c1`, the Potency result is “inactive”.

On to `Cc1ccccc1OCc1nc2ccccc2c(=O)n1N`, for which the Potency result was “inactive”.

Turning to `O=C(COC(=O)c1cc(-c2ccc(Cl)s2)nc2ccccc12)NCc1ccco1`, the Potency is 18.5 µM (active).

For `O=C(OCc1nc2ccccc2[n+]([O-])c1C(=O)c1ccccc1)c1cccs1`, the Potency result is “inactive”.

Take `Cc1cccc(NC(=S)NCc2ccc3c(c2)cc(C)n3C)c1C`: the Potency result was “inactive”.

On to `O=C(O[C@@H]1OC2COC(=O)c3cc(O)c(O)c(O)c3-c3c(cc(O)c(O)c3O)C(=O)O[C@@H]([C@H]1O)[C@@H]2O)c1cc(O)c(O)c(O)c1`, for which the Potency was 16.5 µM (active).

Take `CC(C)OCCCNC(=O)CN1C(=O)CC(C)(C)S(=O)(=O)c2ccccc21`: the Potency result is “inactive”.

Turning to `c1coc(CNc2nc(-c3cccs3)cs2)c1`, the Potency entry was “inactive”.

`CCOc1ccc(NC(=O)c2cccc(-n3cnnn3)c2)cc1`: the Potency entry is “inactive”.

As for `COc1ccc(-n2c(O)c(/C=N/n3cnnc3)c3ccccc3c2=O)cc1`, the Potency entry is “inactive”.

Regarding `Cc1ccc(C(=O)c2coc3c2C(=O)C(=O)c2ccccc2-3)cc1`, the Potency result is “inactive”.

As to `CCOC(=O)COc1ccccc1/C=N/O`, the Potency entry was “inactive”.

Turning to `CCCn1c(NC(=O)c2ccc(Br)cc2)nc2ccccc21`, the Potency entry is “inactive”.

As to `CCOC(=O)N1CCN(CC(=O)n2c(C)c(C)c3ccccc32)CC1`, the Potency result is “inactive”.

With `CCOc1ccc(Cn2c(=O)sc3ccccc32)cc1OC`, the Potency result was “inactive”.

With `COc1ccc2cc(CN(C(=O)Nc3ccccc3)C3CCCC3)c(=O)[nH]c2c1`, the Potency result is “inactive”.

For the compound `COc1ccc(/C=C2/SC(=S)N(c3ccc(S(=O)(=O)Nc4nccs4)cc3)C2=O)cc1`, the Potency was 13.1 µM (active).

Consider `O=C(Nc1nc(-c2ccco2)c(-c2ccco2)s1)C1CC(=O)N(c2ccc3c(c2)OCCO3)C1` (stereo not given), for which the Potency was 10.4 µM (active).

In the case of `CSCCC(NC(=O)c1cc(C(C)(C)C)oc1C)C(=O)O` (stereo not given), the Potency result is “inactive”.

As for `Cc1ccc(C(=O)N/C(=C/c2cccs2)C(=O)NCc2ccco2)cc1`, the Potency entry was “inactive”.

As for `Cc1ccc(C(C(=O)NC2CCCC2)N2CCc3ccccc32)cc1` (stereo not given), the Potency result was “inactive”.
